The record followed here is PubChem BioAssay (Tox21).

Test [1] in a line: qHTS assay to identify small molecule agonists of the hypoxia (HIF-1) signaling pathway - cell viability counter screen (AID 1224844; calls by dose curve; note: nearly all actives have a fitted effect of over 50% in size; note: potency is the fitted concentration of half-maximal effect; for activity change, negative = cytotoxicity: % is set by controls: 0 for no effect and ±100 for the full control effect). Put shortly:
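Cells (HRE-bla ME-180, 2,000 per well) sat 5 hrs at 37C, got compound for 17 hrs, were read for CCF4-AM FRET, and were finally lysed with CellTiter-Glo for a 30 min room-temperature luminescence read.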
In general terms: Quantitative high-throughput screening tests each substance at several concentrations.

The nature of test [2]: qHTS assay to identify small molecule antagonists of the estrogen related receptor (ERR) signaling pathway from Tox21 library (AID 1224848). Note: nearly all actives have a fitted effect of over 50% in size. Note: potency is the fitted concentration of half-maximal effect. Put shortly: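 Cells: ERR line, 2,000/well; 6 h preincubation 37 C/5% CO2. Cpd in DMSO via pin tool; 18 h, 37 C. ONE-Glo, 30 min RT, luminescence.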
A short description of test [3]: qHTS assay to identify small molecule agonists of the estrogen related receptor (ERR) signaling pathway from Tox21 library (AID 1224849; calls by dose curve; note: % is set by controls: 0 for no effect and ±100 for the full control effect; nearly all actives have a fitted effect of over 15% in size). As to conditions: ERR reporter cell line, ONE-Glo luciferase, 18 h; at 92.4 µM (top of the series) unless noted. An outline of the steps: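 Screening used an NTP-provided ERR luciferase cell line. Compounds in DMSO were added 6 h after seeding and left 18 h at 37 C before a 30 min ONE-Glo step and luminescence reading.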

Test [4] in a line: qHTS RealTime-Glo MT Cell Viability Assay in HepG2 cells - 24 hour (AID 1224867). For activity change, negative = cytotoxicity: % is set by controls: 0 for no effect and ±100 for the full control effect. Note: nearly all actives have a fitted effect of over 50% in size. Note: potency is the fitted concentration of half-maximal effect. An outline of the steps: (§1)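 Cell number in HepG2 cultures estimated from NanoLuc luminescence generated by metabolic reduction of a prosubstrate by living cells. The homogeneous, nonlytic format allowed repeated reads at 0, 8, 16, 24, 32 and 40 h of compound exposure.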
The nature of test [5]: qHTS RealTime-Glo MT Cell Viability Assay in HEK293 cells - 32 hour (AID 1224868). Note: potency is the fitted concentration of half-maximal effect; nearly all actives have a fitted effect of over 50% in size. Put shortly:
(§2)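 Homogeneous bioluminescent viability format in HEK293 cells (600 cells/well). Following 5 h at 37 C/5% CO2, 23 nL compound was pintooled; the signal was measured repeatedly during 40 h incubation.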

The nature of test [6]: A CellTox Green Cytotoxicity Assay to monitor cytotoxicity in HEK293 cells - 0 hour (AID 1224869). For Cytotoxicity: % is set by controls: 0 for no effect and ±100 for the full control effect. Note: nearly all actives have a fitted effect of over 50% in size. Note: potency is the fitted concentration of half-maximal effect. An outline of the steps:
(§3)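 Fluorescence intensity, read at 0, 8, 16, 24, 32 and 40 h of compound treatment, reflected dye binding to DNA of dead HEK293 cells; compounds (23 nL, DMSO) were added 5 h after plating cells with reagent.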

Test [7] can be described thus: qHTS RealTime-Glo MT Cell Viability Assay in HepG2 cells - 40 hour (AID 1224870). Note: nearly all actives have a fitted effect of over 50% in size. Note: potency is the fitted concentration of half-maximal effect. An outline of the steps:
(§4)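 HepG2 cells mixed with RealTime-Glo MT reagents (NanoLuc plus cell-permeant prosubstrate) were seeded at 600 cells/well, incubated 5 h at 37 C/5% CO2, then pinned with compounds in DMSO; nonlytic luminescence tracked viability during 40 h treatment.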

Test [8] in a line: A CellTox Green Cytotoxicity Assay to monitor cytotoxicity in HEK293 cells - 40 hour (AID 1224871). Note: nearly all actives have a fitted effect of over 45% in size. Note: potency is the fitted concentration of half-maximal effect. Put shortly:
as §3

The nature of test [9]: qHTS RealTime-Glo MT Cell Viability Assay in HEK293 cells - 16 hour (AID 1224872). Note: nearly all actives have a fitted effect of over 50% in size. Note: potency is the fitted concentration of half-maximal effect. Put shortly: as §2
Test [10] in a line: qHTS RealTime-Glo MT Cell Viability Assay in HepG2 cells - 8 hour (AID 1224873). Note: nearly all actives have a fitted effect of over 55% in size. Note: potency is the fitted concentration of half-maximal effect. Put shortly: as §4
The nature of test [11]: qHTS RealTime-Glo MT Cell Viability Assay in HEK293 cells - 40 hour (AID 1224874). Note: nearly all actives have a fitted effect of over 50% in size. Note: potency is the fitted concentration of half-maximal effect. As to conditions: RealTime-Glo luminescence; max response: hits give low values. An outline of the steps: (§5)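 Viable HEK293 cells reduce a cell-permeant prosubstrate; the product diffuses out and is consumed by NanoLuc in the medium to give light. Compounds went in after a 5 h incubation and plates were read over the treatment course.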

The nature of test [12]: qHTS RealTime-Glo MT Cell Viability Assay in HepG2 cells - 32 hour (AID 1224877). Note: nearly all actives have a fitted effect of over 55% in size. Note: potency is the fitted concentration of half-maximal effect. An outline of the steps:
as §1

The nature of test [13]: A CellTox Green Cytotoxicity Assay to monitor cytotoxicity in HepG2 cells - 24 hour (AID 1224878). Note: nearly all actives have a fitted effect of over 45% in size. Note: potency is the fitted concentration of half-maximal effect. Put shortly:
(§6)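 Using 1536-well format, dye-containing HepG2 suspension was seeded, allowed 5 h at 37 C/5% CO2, dosed by pintool with compounds, positive and negative controls, and imaged for fluorescence across 40 h.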

The nature of test [14]: A CellTox Green Cytotoxicity Assay to monitor cytotoxicity in HepG2 cells - 40 hour (AID 1224879). Note: nearly all actives have a fitted effect of over 40% in size. Note: potency is the fitted concentration of half-maximal effect. An outline of the steps: as §6
Test [15] is described as follows: qHTS assay to identify small molecule agonists of the hypoxia (HIF-1) signaling pathway (AID 1224846; active = well fitted activation curve with a large enough effect in the signal ratio in the repeat runs, not every such curve was filed as active; the % refers to the signal ratio; note: % is set by controls: 0 for no effect and ±100 for the full control effect). An outline of the steps: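 A low-serum medium (0.5% dialyzed FBS) holding 2,000 HRE-bla ME-180 cells per well is preincubated for 5 hrs, dosed with compounds by pintool, and kept a further 17 hrs at 37C, 5% CO2 before CCF4-AM FRET detection of beta-lactamase.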

A short description of test [16]: A CellTox Green Cytotoxicity Assay to monitor cytotoxicity in HEK293 cells - 24 hour (AID 1224875). Note: nearly all actives have a fitted effect of over 45% in size. Note: potency is the fitted concentration of half-maximal effect. Put shortly: as §3
Test [17] is described as follows: A CellTox Green Cytotoxicity Assay to monitor cytotoxicity in HepG2 cells - 16 hour (AID 1224876). Note: nearly all actives have a fitted effect of over 45% in size. Note: potency is the fitted concentration of half-maximal effect. Put shortly:
as §6

A short description of test [18]: qHTS RealTime-Glo MT Cell Viability Assay in HEK293 cells - 0 hour (AID 1224880). An outline of the steps: as §5
Test [19] in a line: qHTS assay to identify small molecule agonists of H2AX - cell viability counter screen (AID 1224847; calls by dose curve; note: top concentration of the series differs between compounds; % is set by controls: 0 for no effect and ±100 for the full control effect; nearly all actives have a fitted effect of over 30% in size). Put shortly:
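Cytotoxicity counter screen in wild-type CHO-K1 cells: a 3 hr compound treatment at 37C across 15 concentrations, followed by CellTiter-Glo luminescence to gauge viable cells.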

Values without a mark were called inactive. Inconclusive results are not listed. The source made the active and inactive calls. Unless noted, calls come from the whole dose curve; as a rule, active = well fitted curve in the direction sought with a large enough effect in the repeat runs; inconclusive = weak or mixed curves; inactive = no such curve, though single readings can be large; an effect the other way counts as inactive or inconclusive.

Take `OCCN1CCN(CCCN2c3ccccc3Sc3ccc(Cl)cc32)CC1`: the Potency in test [1] was 15.1 µM (active); in [2], 29.8 µM (active); in [4], 23.9 µM (active); in test [5] it was 23.9 µM (active); in test [7] it was 23.9 µM (active); in test [8], 26.8 µM (active). The Potency in test [9] is 23.9 µM (active); in [10], 23.9 µM (active); in [11], 23.9 µM (active); in test [12] it was 23.9 µM (active); in [13], 15.1 µM (active); in test [14] it was 19 µM (active). Besides, in test [3], the activity change, positive = activation is -48% [at 42.5 µM]. In test [6], the Potency result was “inactive”.

`COc1cc(C(=O)NC2CCN(C)CC2)ccc1Nc1ncc2c(n1)N(C1CCCC1)CC(F)(F)C(=O)N2C`: the Potency in test [1] is 20 µM (active); in test [4] it was 40 µM (active); in [5], 0.0142 µM (active); in test [7] it was 44.9 µM (active); in test [8], 35.7 µM (active); in test [9], 2 µM (active). In addition, the Potency in test [11] is 0.0179 µM (active); in test [16] it was 20 µM (active); in test [17], 44.9 µM (active); in test [12] it was 40 µM (active); in test [13] it was 40 µM (active); in test [14], 22.5 µM (active). For the same molecule, the outcome in test [15] was inactive. In test [3], the activity change, positive = activation is -53.6%. For the same molecule, the Potency result in test [18] was “inactive”.

With `CO/N=C(/C(=O)N[C@@H]1C(=O)N2C(C(=O)O)=C(COC(N)=O)CS[C@H]12)c1ccco1`, the Potency result in test [1], in test [19], in test [4], in test [6], in test [7] and in test [8] was “inactive” in each case. In addition, the Potency result in test [9], in [10], in test [16], in [17], in test [12] and in test [13] was “inactive” in each case. Moreover, the Potency result in test [14] and in test [18] was “inactive” throughout. Besides, in test [15], the molecule was called inactive. Moreover, in [11], the max response was 10.8%.

With `O=C1c2ccccc2C(=O)c2c(O)c(O)cc(O)c21`, the Potency result in test [1], in test [2], in test [4], in test [6], in test [7] and in [8] was “inactive” throughout. Moreover, the Potency entry in [9], in [10], in test [16], in test [17], in [12] and in test [13] was “inactive” each time. Besides, the Potency entry in test [14] and in [18] was “inactive” throughout. Also, the outcome in test [15] was inactive. The activity change, positive = activation in [3] was -7.48%. The max response in test [11] is 9.06%.

For the molecule `CN1C[C@H](C(=O)N[C@]2(C)O[C@@]3(O)[C@@H]4CCCN4C(=O)[C@H](Cc4ccccc4)N3C2=O)C[C@@H]2c3cccc4[nH]cc(c34)C[C@H]21`, the Potency in [1] was 12 µM (active); in test [2] it was 29.8 µM (active); in [5], 21.3 µM (active); in test [9], 23.9 µM (active); in test [11] it was 12 µM (active). The activity change, positive = activation in [3] was -52.3% [at 42.5 µM]. Besides, the Potency entry in test [6] and in test [18] was “inactive” in each case.

For `CCOC(=O)c1ccc(C#Cc2ccc3c(c2)C(C)(C)CCS3)nc1`, the Potency entry in test [1], in test [4], in test [6], in test [7], in [8] and in [10] was “inactive” in each case. The Potency entry in test [16], in test [17], in test [12], in test [13] and in test [18] was “inactive” each time. The molecule was classed as inactive in [15]. Further, in [14], the Potency is 0.301 µM (active).

In the case of `Cc1cc(=O)c2c(O)c3c(O)cc(=O)c4c3c3c(cc(O)c1c23)C(C)(C)C=4O`, the activity change, negative = cytotoxicity in test [1] was 15.9% [at 15.8 µM]; in test [4] it was -25.2% [at 15.8 µM]; in test [9], -25.2% [at 15.8 µM]; in [18], 0.327% [at 15.8 µM]. The Potency in test [6] was 3.69 µM (active); in test [8] it was 4.65 µM (active); in test [16] it was 5.22 µM (active); in test [17], 4.65 µM (active); in test [13] it was 4.65 µM (active); in [14], 3.69 µM (active). For the same molecule, the viability change, negative = cytotoxic in [10] is -10.2% [at 15.8 µM].

`CC1CC(C)C(=O)C1=O` (centres undefined): the Potency result in [1], in test [19], in [6], in test [7], in test [8] and in test [10] was “inactive” in each case. The Potency result in [16], in test [17], in [12], in test [13], in test [14] and in test [18] was “inactive” in each case. In [15], the call was inactive. In addition, the Potency in test [5] and in test [11] was 13.8 µM (active) throughout.
